PubChem BioAssay (NCI)
The panel holds about 79,000 compounds, 15% with a hit somewhere; the sample as a whole holds those more often. A number with no mark means an inactive call. The source made the active and inactive calls. Cut-off read from the data, not from the text of the source: active = growth inhibition above about 70%; inactive = the rest.

assay: NCI Yeast Anticancer Drug Screen. Data for the bub3 strain (AID 167); conditions: S. cerevisiae bub3 mutant strain, at 50.0 µM, hits give high values
Procedure, shortened: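 Screening used yeast with an engineered genetic alteration affecting cell cycle control. Compound-exposed cultures were compared with vehicle cultures, and reduced growth was taken as inhibition.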

SMILES	growth inhibition
NC(Cc1ccccc1)=NCC(=O)O	-19.7%
CCN(CC)CCC(=O)O[C@H]1CC[C@H](CC(C)[C@H]2CC(=O)C(C)C=C(C)[C@H](OC(=O)CCN(CC)CC)C(OC)C(=O)[C@@H](C)CC(C)/C=C/C=C/C=C(C)C(OC)CC3CC[C@H](C)[C@](O)(O3)C(=O)C(=O)N3CCCCC3C(=O)O2)CC1OC (stereo not given in full)	91.5% (active)
O=C1c2cc(Cl)ccc2-n2c(noc2=O)C2CSCN12 (stereo not given)	-18.3%
Cc1cc(C)c(CSc2cc(N)nc(N)c2N)c(C)c1	6.9%
COc1cccc(/C=C\C#N)c1	-26.9%
CC(=O)Nc1ccc2ccc3ccccc3c2c1	-4.35%
COc1ccccc1/C=C(\S)C(=O)O	-12.7%
CCOC(=O)c1ccc(N2C(C#N)c3ccccc3OC2c2ccccc2O)cc1 (stereo not given)	1.3%
NC(=O)C1CCCN(C2OC(COP(=O)(O)OP(=O)(O)OCC3OC(n4cnc5c(N)ncnc54)C(OP(=O)(O)O)C3O)C(O)C2O)C1 (stereo not given)	16.3%
N#CCCS(=O)(=O)O	15.9%
N#C/C=C\c1ccc(F)cc1	10.8%
N#CC(C#N)=C(O)/C(=C/c1ccc(Cl)cc1Cl)NC(=O)c1ccccc1	-13.3%
C[n+]1cc(N)cc2ccccc21	9.8%
CS(=O)(=O)c1ccc(C=O)cc1	-1.4%
CC1CCCCc2nc3c(c(=O)n21)CCCC3 (stereo not given)	25.6%
COc1nc(NC2OC(CO)C(O)C(O)C2O)c(/C=N/O)c(=O)n1C (stereo not given)	7.85%
NC(=S)N/N=C1\C(=O)NC(=O)C1c1ccccc1 (stereo not given)	15.6%
Cc1cc(C(C)C)cc(C(C)C)c1	-0.85%
Cc1[nH]n(C(=N)N)c(=O)c1CCO	2%
CC(O)CN(Cc1ccccc1)CC(C)O (stereo not given)	-3.5%

SMILES	growth inhibition
O=C(O)CCCc1ccc(O)cc1	-1.15%
CCCCCCCCCCCCCCC/C=C\C(=O)O	9.45%
CCOC(=O)CCC(NC(=O)OCc1ccccc1)C(=O)NC(CCC(=O)OCC)C(=O)NC(CCC(=O)OCC)C(=O)NC(CCC(=O)OCC)C(=O)NC(CCC(=O)OCC)C(=O)NC(CCC(=O)OCC)C(=O)NC(CCC(=O)OCC)C(=O)OCC (stereo not given)	-10.7%
COC1=NC2(C)C(C)=C(c3ccccc3)C1(C)c1ccccc12 (stereo not given)	7.25%
Cc1cccc(Nc2nnc(Nc3cccc(C)n3)c3ccccc23)n1	-3.8%
O=c1cc(-c2ccc(Cl)cc2)oc(-c2ccc(Cl)cc2)c1	0.7%
C=CCSC(=S)NC	-0.9%
O=C(Cn1c(=O)oc2ccc(C(=O)c3ccccc3Cl)cc21)c1ccc([N+](=O)[O-])cc1	-2.25%
CNC(=O)OCc1c(COC(=O)NC)c(C)n(-c2ccccc2)c1C	-3.95%
COc1ccc(C(C#N)Cc2ccccc2)c([N+](=O)[O-])c1 (stereo not given)	0.45%
NC(=O)Oc1cccc(OC(N)=O)c1	18.8%
CC(=O)Nc1ccc2c(c1)C(=O)c1ccccc1-2	-16.8%
O=C(O)Cc1cc(Cl)ccc1Cl	-1.2%
O=C(O)CNc1ccccc1.[Cu+2]	-35.9%
CC1(C)CCCC/C1=N\Nc1ccc([N+](=O)[O-])cc1[N+](=O)[O-]	1.1%
Cc1cc(N(CCC#N)CCC#N)ccc1/C=C(\NC(=O)/C=C/c1ccccc1)C(=O)Nc1ccc(Cl)cc1	3.9%
Nc1nc2ccc(Br)cc2s1	32.5%
O=C(Cc1ccccc1)N(C(=O)c1ccccc1)c1ccccc1	24.1%
CC(C)CCCC(C)C1CCC2(C)C3=C(CCC12C)C1(C)Cc2cnn(-c4ccccc4)c2C(C)(C)C1CC3 (stereo not given)	-2.85%
O=[N+]([O-])c1cc([N+](=O)[O-])c(/C=C/c2ccccc2Cl)cc1/C=C/c1ccccc1Cl	0.05%

assay: NCI Yeast Anticancer Drug Screen. Data for the mlh1 rad18 strain (AID 175); conditions: S. cerevisiae mlh1 rad18 strain growth inhibition; at 50.0 µM; hits give high values
Procedure, shortened: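 A repair-deficient yeast strain is exposed to test compound, and growth is scored relative to vehicle-treated controls.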

SMILES	growth inhibition
NC(Cc1ccccc1)=NCC(=O)O	-25.2%
CCN(CC)CCC(=O)O[C@H]1CC[C@H](CC(C)[C@H]2CC(=O)C(C)C=C(C)[C@H](OC(=O)CCN(CC)CC)C(OC)C(=O)[C@@H](C)CC(C)/C=C/C=C/C=C(C)C(OC)CC3CC[C@H](C)[C@](O)(O3)C(=O)C(=O)N3CCCCC3C(=O)O2)CC1OC (stereo not given in full)	86.5% (active)
O=C1c2cc(Cl)ccc2-n2c(noc2=O)C2CSCN12 (stereo not given)	11.6%
Cc1cc(C)c(CSc2cc(N)nc(N)c2N)c(C)c1	48.2%
COc1cccc(/C=C\C#N)c1	-22.1%
CC(=O)Nc1ccc2ccc3ccccc3c2c1	23.7%
COc1ccccc1/C=C(\S)C(=O)O	8.45%
CCOC(=O)c1ccc(N2C(C#N)c3ccccc3OC2c2ccccc2O)cc1 (stereo not given)	21.4%
NC(=O)C1CCCN(C2OC(COP(=O)(O)OP(=O)(O)OCC3OC(n4cnc5c(N)ncnc54)C(OP(=O)(O)O)C3O)C(O)C2O)C1 (stereo not given)	-0.9%
N#CCCS(=O)(=O)O	13.8%
N#C/C=C\c1ccc(F)cc1	12.2%
N#CC(C#N)=C(O)/C(=C/c1ccc(Cl)cc1Cl)NC(=O)c1ccccc1	14.3%
C[n+]1cc(N)cc2ccccc21	-16.4%
CS(=O)(=O)c1ccc(C=O)cc1	8.3%
CC1CCCCc2nc3c(c(=O)n21)CCCC3 (stereo not given)	41%
COc1nc(NC2OC(CO)C(O)C(O)C2O)c(/C=N/O)c(=O)n1C (stereo not given)	4.45%
NC(=S)N/N=C1\C(=O)NC(=O)C1c1ccccc1 (stereo not given)	6.95%
Cc1cc(C(C)C)cc(C(C)C)c1	7.95%
Cc1[nH]n(C(=N)N)c(=O)c1CCO	-50.7%
CC(O)CN(Cc1ccccc1)CC(C)O (stereo not given)	-14.9%

SMILES	growth inhibition
O=C(O)CCCc1ccc(O)cc1	20.3%
CCCCCCCCCCCCCCC/C=C\C(=O)O	1.4%
CCOC(=O)CCC(NC(=O)OCc1ccccc1)C(=O)NC(CCC(=O)OCC)C(=O)NC(CCC(=O)OCC)C(=O)NC(CCC(=O)OCC)C(=O)NC(CCC(=O)OCC)C(=O)NC(CCC(=O)OCC)C(=O)NC(CCC(=O)OCC)C(=O)OCC (stereo not given)	2.2%
COC1=NC2(C)C(C)=C(c3ccccc3)C1(C)c1ccccc12 (stereo not given)	-3.8%
Cc1cccc(Nc2nnc(Nc3cccc(C)n3)c3ccccc23)n1	4%
O=c1cc(-c2ccc(Cl)cc2)oc(-c2ccc(Cl)cc2)c1	2.8%
C=CCSC(=S)NC	8.4%
O=C(Cn1c(=O)oc2ccc(C(=O)c3ccccc3Cl)cc21)c1ccc([N+](=O)[O-])cc1	-2.65%
CNC(=O)OCc1c(COC(=O)NC)c(C)n(-c2ccccc2)c1C	-24%
COc1ccc(C(C#N)Cc2ccccc2)c([N+](=O)[O-])c1 (stereo not given)	16.4%
NC(=O)Oc1cccc(OC(N)=O)c1	13.6%
CC(=O)Nc1ccc2c(c1)C(=O)c1ccccc1-2	31.4%
O=C(O)Cc1cc(Cl)ccc1Cl	-9.05%
O=C(O)CNc1ccccc1.[Cu+2]	-15.8%
CC1(C)CCCC/C1=N\Nc1ccc([N+](=O)[O-])cc1[N+](=O)[O-]	22.1%
Cc1cc(N(CCC#N)CCC#N)ccc1/C=C(\NC(=O)/C=C/c1ccccc1)C(=O)Nc1ccc(Cl)cc1	-1.65%
Nc1nc2ccc(Br)cc2s1	32.4%
O=C(Cc1ccccc1)N(C(=O)c1ccccc1)c1ccccc1	15.7%
CC(C)CCCC(C)C1CCC2(C)C3=C(CCC12C)C1(C)Cc2cnn(-c4ccccc4)c2C(C)(C)C1CC3 (stereo not given)	-17.4%
O=[N+]([O-])c1cc([N+](=O)[O-])c(/C=C/c2ccccc2Cl)cc1/C=C/c1ccccc1Cl	0.5%
